# In PMC7862700, “An all-to-all approach to the identification of sequence-specific readers for epigenetic DNA modifications on cytosine”:
# How the values were obtained:
# Assay in all cases: DAPPL (digital affinity profiling via proximity ligation, sequencing); 10 mM Tris-HCl pH 7.5, 50 mM NaCl, 1 mM DTT, 4% glycerol, room temperature, 30 min; GST-TFs on glutathione beads, 16-mer random dsDNA library, 0.1% formaldehyde crosslink after washing; high values mean tight binding
# [1] = target: T1, FLI1 (Homo sapiens, UniProt Q01543 1-452); details: protein: recombinant; tags: N-terminal GST; dsDNA, one strand shown
# T1 sequence: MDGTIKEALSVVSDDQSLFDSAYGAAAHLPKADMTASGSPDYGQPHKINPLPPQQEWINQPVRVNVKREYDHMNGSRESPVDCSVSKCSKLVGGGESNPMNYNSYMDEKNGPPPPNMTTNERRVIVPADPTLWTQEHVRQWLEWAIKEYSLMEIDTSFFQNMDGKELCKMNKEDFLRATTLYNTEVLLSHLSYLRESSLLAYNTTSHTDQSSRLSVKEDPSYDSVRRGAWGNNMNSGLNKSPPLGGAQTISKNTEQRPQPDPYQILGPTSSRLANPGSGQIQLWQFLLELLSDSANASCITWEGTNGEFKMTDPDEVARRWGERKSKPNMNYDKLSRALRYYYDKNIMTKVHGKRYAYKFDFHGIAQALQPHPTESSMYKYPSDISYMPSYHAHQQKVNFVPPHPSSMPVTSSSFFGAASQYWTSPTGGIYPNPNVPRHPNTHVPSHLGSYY
# Outline: (§1)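 A tag-only sample was pooled with DNA-barcoded human transcription factors that had been expressed in yeast as GST fusions and captured on glutathione beads. The pools were incubated for 30 min at room temperature with 200 nmole of a random double-stranded 16-mer DNA library in Tris/NaCl/DTT/glycerol buffer, then washed, crosslinked with 0.1% formaldehyde, proximity-ligated (BsaI/T4 ligase, 1 h, 37 °C), PCR-amplified and sequenced on an Illumina NextSeq500. Binding signal is each hexamer's read frequency for a factor divided by its frequency for the tag-only sample.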
# [2] = target: T2, ELK1 (Homo sapiens, UniProt P19419 1-428); details: protein: recombinant; tags: N-terminal GST; dsDNA, one strand shown
# T2 sequence: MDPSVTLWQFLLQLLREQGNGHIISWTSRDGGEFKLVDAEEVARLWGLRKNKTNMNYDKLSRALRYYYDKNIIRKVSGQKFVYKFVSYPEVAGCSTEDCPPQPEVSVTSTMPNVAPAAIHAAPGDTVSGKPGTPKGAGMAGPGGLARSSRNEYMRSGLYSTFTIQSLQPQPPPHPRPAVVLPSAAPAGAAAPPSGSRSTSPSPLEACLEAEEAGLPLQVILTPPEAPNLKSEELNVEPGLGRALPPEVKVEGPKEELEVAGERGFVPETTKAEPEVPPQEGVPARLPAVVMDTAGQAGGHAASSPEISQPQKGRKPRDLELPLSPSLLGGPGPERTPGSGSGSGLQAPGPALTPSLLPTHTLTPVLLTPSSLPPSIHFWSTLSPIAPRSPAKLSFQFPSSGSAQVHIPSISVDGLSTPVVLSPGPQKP
# Outline: as §1
# [3] = target: T3, GABPA (Homo sapiens, UniProt Q06546 1-454); details: protein: recombinant; tags: N-terminal GST; dsDNA, one strand shown
# T3 sequence: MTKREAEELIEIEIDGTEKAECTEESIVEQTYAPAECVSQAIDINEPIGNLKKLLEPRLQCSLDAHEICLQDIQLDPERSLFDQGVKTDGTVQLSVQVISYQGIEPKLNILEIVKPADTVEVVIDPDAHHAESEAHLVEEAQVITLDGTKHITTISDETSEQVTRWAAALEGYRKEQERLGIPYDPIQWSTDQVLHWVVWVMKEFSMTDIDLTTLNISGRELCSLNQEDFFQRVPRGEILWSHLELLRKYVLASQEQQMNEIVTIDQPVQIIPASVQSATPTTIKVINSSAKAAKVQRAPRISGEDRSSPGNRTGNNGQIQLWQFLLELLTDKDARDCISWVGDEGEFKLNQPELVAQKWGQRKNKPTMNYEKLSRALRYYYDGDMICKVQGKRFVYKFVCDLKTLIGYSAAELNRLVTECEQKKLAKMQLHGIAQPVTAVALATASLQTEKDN
# Outline: as §1
# [4] = target: T4, ERG (Homo sapiens, UniProt P11308 1-479); details: protein: recombinant; tags: N-terminal GST; dsDNA, one strand shown
# T4 sequence: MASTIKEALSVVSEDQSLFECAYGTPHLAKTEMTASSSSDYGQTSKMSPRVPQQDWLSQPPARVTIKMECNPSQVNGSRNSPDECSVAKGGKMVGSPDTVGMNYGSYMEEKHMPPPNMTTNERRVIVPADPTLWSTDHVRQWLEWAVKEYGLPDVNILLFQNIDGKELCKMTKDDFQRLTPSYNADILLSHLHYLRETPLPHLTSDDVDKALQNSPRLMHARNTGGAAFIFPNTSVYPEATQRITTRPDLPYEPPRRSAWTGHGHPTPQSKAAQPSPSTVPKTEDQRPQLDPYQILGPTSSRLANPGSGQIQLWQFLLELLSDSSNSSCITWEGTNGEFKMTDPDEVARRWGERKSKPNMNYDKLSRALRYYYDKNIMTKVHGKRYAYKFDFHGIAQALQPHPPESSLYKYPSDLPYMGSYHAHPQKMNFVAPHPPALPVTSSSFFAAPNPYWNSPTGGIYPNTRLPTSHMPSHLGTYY
# Outline: as §1
# [5] = target: ELF1 (Homo sapiens, UniProt P32519 1-619); details: protein: recombinant; tags: N-terminal GST; dsDNA, one strand shown
# Chain of ELF1 (P32519 whole entry): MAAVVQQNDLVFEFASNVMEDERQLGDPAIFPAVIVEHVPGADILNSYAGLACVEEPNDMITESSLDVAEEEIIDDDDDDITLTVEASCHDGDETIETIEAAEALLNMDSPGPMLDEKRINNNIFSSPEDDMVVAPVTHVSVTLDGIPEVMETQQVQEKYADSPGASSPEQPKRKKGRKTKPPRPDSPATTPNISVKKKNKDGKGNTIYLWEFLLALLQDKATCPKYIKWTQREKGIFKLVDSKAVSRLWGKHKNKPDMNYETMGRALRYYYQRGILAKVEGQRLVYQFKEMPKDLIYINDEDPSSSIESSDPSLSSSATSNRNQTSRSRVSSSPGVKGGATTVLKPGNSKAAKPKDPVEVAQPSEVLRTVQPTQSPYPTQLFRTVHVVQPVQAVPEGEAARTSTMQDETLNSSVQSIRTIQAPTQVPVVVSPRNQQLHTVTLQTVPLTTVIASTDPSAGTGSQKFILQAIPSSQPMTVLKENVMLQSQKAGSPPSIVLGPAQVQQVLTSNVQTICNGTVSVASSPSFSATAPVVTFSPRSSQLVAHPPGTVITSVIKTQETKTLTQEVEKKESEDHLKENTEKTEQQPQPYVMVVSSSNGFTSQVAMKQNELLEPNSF
# Outline: as §1
# [6] = target: T5, EHF (Homo sapiens, UniProt Q9NZC4 1-300); details: protein: recombinant; tags: N-terminal GST; dsDNA, one strand shown
# T5 sequence: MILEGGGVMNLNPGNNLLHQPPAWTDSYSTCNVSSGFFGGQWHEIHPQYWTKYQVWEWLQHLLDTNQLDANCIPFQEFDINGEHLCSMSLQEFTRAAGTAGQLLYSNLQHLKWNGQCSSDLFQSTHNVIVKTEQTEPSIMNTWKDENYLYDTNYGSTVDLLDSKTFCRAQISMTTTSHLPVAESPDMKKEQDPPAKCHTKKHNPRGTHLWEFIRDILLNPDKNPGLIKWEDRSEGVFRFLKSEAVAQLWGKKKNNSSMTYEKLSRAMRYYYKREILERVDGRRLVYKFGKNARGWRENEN
# Outline: as §1
# [7] = target: SPI1 (Homo sapiens, UniProt P17947 1-270); details: protein: recombinant; tags: N-terminal GST; dsDNA, one strand shown
# Outline: as §1
# [8] = target: SPIB (Homo sapiens, UniProt Q01892 1-262); details: protein: recombinant; tags: N-terminal GST; dsDNA, one strand shown
# Chain of SPIB (Q01892 whole entry): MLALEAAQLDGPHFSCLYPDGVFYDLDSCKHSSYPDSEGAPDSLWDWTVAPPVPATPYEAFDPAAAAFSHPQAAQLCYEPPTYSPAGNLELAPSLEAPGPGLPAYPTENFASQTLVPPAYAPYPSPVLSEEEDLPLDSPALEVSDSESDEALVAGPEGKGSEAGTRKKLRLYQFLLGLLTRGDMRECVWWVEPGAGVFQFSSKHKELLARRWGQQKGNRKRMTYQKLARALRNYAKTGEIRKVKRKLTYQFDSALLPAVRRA
# Outline: as §1
# [9] = target: T6, ELK3 (Homo sapiens, UniProt P41970 1-407); details: protein: recombinant; tags: N-terminal GST; dsDNA, one strand shown
# T6 sequence: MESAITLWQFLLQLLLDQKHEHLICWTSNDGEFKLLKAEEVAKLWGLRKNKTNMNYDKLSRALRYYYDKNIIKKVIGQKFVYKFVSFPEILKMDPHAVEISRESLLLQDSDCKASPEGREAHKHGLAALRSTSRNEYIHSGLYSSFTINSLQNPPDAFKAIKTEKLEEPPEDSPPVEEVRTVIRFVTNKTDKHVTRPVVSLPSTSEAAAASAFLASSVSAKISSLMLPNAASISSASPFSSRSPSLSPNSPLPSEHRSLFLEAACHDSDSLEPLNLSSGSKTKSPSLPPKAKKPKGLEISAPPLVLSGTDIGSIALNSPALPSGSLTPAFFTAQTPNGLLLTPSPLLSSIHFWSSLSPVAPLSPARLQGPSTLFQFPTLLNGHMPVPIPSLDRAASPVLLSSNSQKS
# Outline: as §1
# [10] = target: T7, FEV (Homo sapiens, UniProt Q99581 1-238); details: protein: recombinant; tags: N-terminal GST; dsDNA, one strand shown
# T7 sequence: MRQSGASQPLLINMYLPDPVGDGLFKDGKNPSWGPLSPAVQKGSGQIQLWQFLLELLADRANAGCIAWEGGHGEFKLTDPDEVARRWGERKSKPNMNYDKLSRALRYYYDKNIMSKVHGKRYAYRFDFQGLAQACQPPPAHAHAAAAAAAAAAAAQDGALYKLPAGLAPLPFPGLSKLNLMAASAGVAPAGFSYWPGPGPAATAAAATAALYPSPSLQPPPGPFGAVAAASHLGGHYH
# Outline: as §1
# [11] = target: ETV5 (Homo sapiens, UniProt P41161 1-510); details: protein: recombinant; tags: N-terminal GST; dsDNA, one strand shown
# Chain of ETV5 (P41161 whole entry): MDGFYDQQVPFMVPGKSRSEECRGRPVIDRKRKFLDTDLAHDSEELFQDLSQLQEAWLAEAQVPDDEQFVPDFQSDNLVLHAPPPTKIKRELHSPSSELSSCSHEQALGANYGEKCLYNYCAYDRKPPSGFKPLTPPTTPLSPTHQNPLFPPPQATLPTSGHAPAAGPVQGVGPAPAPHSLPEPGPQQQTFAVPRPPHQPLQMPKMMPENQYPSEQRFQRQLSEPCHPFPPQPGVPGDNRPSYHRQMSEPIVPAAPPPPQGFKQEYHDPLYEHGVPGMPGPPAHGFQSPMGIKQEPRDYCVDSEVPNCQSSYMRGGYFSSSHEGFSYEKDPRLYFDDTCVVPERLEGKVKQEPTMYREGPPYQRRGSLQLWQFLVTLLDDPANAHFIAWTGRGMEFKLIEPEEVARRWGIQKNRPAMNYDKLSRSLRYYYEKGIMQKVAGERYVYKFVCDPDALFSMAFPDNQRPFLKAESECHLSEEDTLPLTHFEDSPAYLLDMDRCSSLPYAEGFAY
# Outline: as §1
# [12] = target: HSF1 (Homo sapiens, UniProt Q00613 1-529); details: protein: recombinant; tags: N-terminal GST; chain copies: 3; dsDNA, one strand shown
# Chain of HSF1 (Q00613 whole entry): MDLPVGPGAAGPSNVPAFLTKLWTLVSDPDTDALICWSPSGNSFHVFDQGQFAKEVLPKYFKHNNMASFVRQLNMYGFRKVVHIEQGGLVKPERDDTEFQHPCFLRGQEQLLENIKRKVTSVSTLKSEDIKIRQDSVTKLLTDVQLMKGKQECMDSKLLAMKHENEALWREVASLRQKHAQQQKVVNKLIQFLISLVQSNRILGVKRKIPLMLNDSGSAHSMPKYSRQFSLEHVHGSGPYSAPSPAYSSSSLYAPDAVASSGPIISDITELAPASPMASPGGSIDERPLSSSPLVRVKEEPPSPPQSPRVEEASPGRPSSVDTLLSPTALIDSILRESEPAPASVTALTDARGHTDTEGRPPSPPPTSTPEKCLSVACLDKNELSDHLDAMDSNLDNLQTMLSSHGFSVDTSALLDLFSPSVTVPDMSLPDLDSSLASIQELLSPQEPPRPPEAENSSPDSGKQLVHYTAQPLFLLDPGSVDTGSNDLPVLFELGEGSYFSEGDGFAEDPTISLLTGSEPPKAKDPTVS
# Outline: as §1
# [13] = target: T8, SPIC (Homo sapiens, UniProt Q8N5J4 1-248); details: protein: recombinant; tags: N-terminal GST; dsDNA, one strand shown
# T8 sequence: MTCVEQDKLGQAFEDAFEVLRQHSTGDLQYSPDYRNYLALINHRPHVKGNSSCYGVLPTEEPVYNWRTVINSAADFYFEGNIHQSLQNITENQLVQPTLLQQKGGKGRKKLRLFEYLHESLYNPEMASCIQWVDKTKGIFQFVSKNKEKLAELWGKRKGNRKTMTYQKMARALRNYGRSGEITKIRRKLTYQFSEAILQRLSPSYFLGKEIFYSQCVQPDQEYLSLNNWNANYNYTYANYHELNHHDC
# Outline: as §1
# [14] = target: ELF4 (Homo sapiens, UniProt Q99607 1-663); details: protein: recombinant; tags: N-terminal GST; dsDNA, one strand shown
# Chain of ELF4 (Q99607 whole entry): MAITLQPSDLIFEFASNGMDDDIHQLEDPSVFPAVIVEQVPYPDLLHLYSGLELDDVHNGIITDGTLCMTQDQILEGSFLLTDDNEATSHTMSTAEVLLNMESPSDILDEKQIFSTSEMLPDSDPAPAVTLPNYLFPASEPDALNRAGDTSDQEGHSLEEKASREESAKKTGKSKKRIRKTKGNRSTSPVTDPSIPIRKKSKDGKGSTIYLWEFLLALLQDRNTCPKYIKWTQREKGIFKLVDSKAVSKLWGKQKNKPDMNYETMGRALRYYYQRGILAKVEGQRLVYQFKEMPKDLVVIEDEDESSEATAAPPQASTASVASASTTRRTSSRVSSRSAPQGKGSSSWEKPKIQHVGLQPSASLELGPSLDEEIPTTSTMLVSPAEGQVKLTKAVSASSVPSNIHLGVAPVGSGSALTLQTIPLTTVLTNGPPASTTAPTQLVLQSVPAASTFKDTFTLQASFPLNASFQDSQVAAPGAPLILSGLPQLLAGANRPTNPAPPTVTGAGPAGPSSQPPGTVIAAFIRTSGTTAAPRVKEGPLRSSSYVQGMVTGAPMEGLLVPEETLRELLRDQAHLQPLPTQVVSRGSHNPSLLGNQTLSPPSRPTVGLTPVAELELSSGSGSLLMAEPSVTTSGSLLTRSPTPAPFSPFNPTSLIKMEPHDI
# Outline: as §1
# [15] = target: T9, ELK4 (Homo sapiens, UniProt P28324-2 1-405); details: protein: recombinant; tags: N-terminal GST; dsDNA, one strand shown
# T9 sequence: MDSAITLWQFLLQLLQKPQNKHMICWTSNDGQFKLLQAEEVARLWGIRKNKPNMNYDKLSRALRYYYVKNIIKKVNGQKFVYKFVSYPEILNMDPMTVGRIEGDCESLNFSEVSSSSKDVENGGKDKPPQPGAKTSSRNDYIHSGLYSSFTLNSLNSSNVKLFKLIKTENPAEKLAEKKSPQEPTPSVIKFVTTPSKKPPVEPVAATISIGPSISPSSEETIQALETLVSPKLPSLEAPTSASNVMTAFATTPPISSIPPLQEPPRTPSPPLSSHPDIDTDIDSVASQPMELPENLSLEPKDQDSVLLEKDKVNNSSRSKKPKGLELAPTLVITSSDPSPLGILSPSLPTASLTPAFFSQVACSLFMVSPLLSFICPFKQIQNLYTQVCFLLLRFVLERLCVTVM
# Outline: as §1
# [16] = target: T10, ETV2 (Homo sapiens, UniProt O00321 1-342); details: protein: recombinant; tags: N-terminal GST; dsDNA, one strand shown
# T10 sequence: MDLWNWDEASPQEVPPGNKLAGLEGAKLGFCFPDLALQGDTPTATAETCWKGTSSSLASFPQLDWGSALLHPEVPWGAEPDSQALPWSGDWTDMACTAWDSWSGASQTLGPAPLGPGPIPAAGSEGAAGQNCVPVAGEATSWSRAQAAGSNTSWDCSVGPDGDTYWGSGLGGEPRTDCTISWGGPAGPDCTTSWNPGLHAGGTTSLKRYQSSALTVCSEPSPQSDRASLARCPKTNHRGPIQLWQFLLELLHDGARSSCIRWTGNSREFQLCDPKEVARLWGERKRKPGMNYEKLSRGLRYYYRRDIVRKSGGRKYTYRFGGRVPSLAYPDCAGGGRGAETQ
# Outline: as §1
# [17] = target: T11, ELF3 (Homo sapiens, UniProt P78545 1-371); details: protein: recombinant; tags: N-terminal GST; dsDNA, one strand shown
# T11 sequence: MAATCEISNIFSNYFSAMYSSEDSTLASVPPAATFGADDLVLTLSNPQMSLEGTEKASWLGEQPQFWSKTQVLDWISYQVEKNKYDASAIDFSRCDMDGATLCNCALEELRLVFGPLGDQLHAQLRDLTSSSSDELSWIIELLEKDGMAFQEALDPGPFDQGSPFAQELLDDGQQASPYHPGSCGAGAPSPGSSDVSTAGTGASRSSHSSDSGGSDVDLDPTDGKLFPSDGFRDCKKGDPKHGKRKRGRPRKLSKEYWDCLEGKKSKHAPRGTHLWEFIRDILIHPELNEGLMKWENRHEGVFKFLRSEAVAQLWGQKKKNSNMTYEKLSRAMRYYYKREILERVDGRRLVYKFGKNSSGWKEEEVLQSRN
# Outline: as §1
# [18] = target: CRX (Homo sapiens, UniProt O43186 1-299); details: protein: recombinant; tags: N-terminal GST; dsDNA, one strand shown
# Chain of CRX (O43186 whole entry): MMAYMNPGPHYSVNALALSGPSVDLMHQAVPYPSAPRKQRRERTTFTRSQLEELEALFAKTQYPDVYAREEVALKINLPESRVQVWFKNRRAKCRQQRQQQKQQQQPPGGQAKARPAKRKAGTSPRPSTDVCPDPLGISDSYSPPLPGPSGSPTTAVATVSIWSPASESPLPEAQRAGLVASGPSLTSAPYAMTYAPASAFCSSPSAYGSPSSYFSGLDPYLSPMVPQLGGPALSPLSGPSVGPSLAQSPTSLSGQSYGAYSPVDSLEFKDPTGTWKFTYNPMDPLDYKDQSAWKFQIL
# Outline: as §1
# [19] = target: ETV1 (Homo sapiens, UniProt P50549 1-477); details: protein: recombinant; tags: N-terminal GST; dsDNA, one strand shown
# Chain of ETV1 (P50549 whole entry): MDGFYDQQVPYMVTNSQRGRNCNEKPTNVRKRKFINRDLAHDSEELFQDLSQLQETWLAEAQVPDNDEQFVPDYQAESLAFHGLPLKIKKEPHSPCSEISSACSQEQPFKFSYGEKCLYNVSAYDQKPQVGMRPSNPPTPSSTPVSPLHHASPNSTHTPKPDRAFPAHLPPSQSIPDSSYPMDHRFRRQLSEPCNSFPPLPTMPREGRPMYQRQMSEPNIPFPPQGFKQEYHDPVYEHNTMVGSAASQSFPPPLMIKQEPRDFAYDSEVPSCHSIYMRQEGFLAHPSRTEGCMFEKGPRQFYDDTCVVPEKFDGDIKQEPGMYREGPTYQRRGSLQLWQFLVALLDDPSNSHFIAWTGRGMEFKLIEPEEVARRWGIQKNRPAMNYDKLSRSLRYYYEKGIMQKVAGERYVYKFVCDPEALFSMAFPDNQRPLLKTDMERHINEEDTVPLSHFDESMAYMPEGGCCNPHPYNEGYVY
# Outline: as §1
sequence,measurement,setting,value
ATATTA,binding signal,[1],"1.08 fold enrichment (6-mer frequency, TF over GST control)"
same,binding signal,[2],"1.11 fold enrichment (6-mer frequency, TF over GST control)"
same,binding signal,[3],"1.12 fold enrichment (6-mer frequency, TF over GST control)"
same,binding signal,[4],"1.09 fold enrichment (6-mer frequency, TF over GST control)"
same,binding signal,[5],"1.16 fold enrichment (6-mer frequency, TF over GST control)"
same,binding signal,[6],"1.08 fold enrichment (6-mer frequency, TF over GST control)"
same,binding signal,[7],"1.03 fold enrichment (6-mer frequency, TF over GST control)"
same,binding signal,[8],"1.16 fold enrichment (6-mer frequency, TF over GST control)"
same,binding signal,[9],"1.13 fold enrichment (6-mer frequency, TF over GST control)"
same,binding signal,[10],"1.07 fold enrichment (6-mer frequency, TF over GST control)"
same,binding signal,[11],"1.14 fold enrichment (6-mer frequency, TF over GST control)"
same,binding signal,[12],"1.35 fold enrichment (6-mer frequency, TF over GST control)"
same,binding signal,[13],"1.23 fold enrichment (6-mer frequency, TF over GST control)"
same,binding signal,[14],"1.13 fold enrichment (6-mer frequency, TF over GST control)"
same,binding signal,[15],"1.16 fold enrichment (6-mer frequency, TF over GST control)"
same,binding signal,[16],"1.13 fold enrichment (6-mer frequency, TF over GST control)"
same,binding signal,[17],"1.21 fold enrichment (6-mer frequency, TF over GST control)"
same,binding signal,[18],"1.8 fold enrichment (6-mer frequency, TF over GST control)"
same,binding signal,[19],"1.17 fold enrichment (6-mer frequency, TF over GST control)"
